Measurements as given in PubChem BioAssay (NCI).
About 83,000 compounds went through this panel and 20% of them were active in at least one assay; those are over-represented in the sample as a whole.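 Values shown are percent growth following 48 h exposure of cells in 96-well plates to a single concentration of compound; below 10 was considered active.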 Activity calls are given as the source filed them.

What follows are compounds tested on HL-60(TB) leukemia (assay: NCI-60 one-dose screen, 48 h (100 = growth as untreated, 0 = no growth, -100 = all killed)). Settings: 10 µM unless noted.
In the case of `C=C1C(=O)O[C@H]2[C@H]1CC/C(CNC(=O)c1cc3cc(OC)ccc3[nH]1)=C\CC[C@@]1(C)O[C@@H]21`, the growth is reported as -21.3% (active). For `CCOc1ccc([C@@H]2[C@@H](Oc3ccccc3)C(=O)N2c2cc(OC)c(OC)c(OC)c2)cc1`, the growth was -36% (active). For `CC1(C)CC[C@]2(c3nnc(-c4ccncc4)o3)CC[C@]3(C)C(=CC[C@@H]4[C@@]5(C)CCC(=O)C(C)(C)[C@@H]5CC[C@]43C)[C@@H]2C1`, the growth was 30.7% (inactive). With `COc1cc2c(c(OC)c1OC)CCc1cnoc1-2` the growth was 114% (inactive). In the case of `CCOC(=O)C1=C(CCl)N(C)C(=O)NC1c1ccc2c(c1)OCO2` (stereo not given), the growth is reported as 33.1% (inactive). In the case of `C[C@H]1[C@H](C)CC[C@]2(C(=O)O)CC[C@]3(C)C(=CC[C@@H]4[C@@]5(C)C/C(=C/c6cccnc6)[C@H](O)C(C)(C)[C@@H]5CC[C@]43C)[C@H]12`, the growth is reported as -16.5% [100 µM] (active). With `NS(=O)(=O)c1ccc(C(=O)NN2C(=O)c3ccccc3C2=O)cc1` the growth was 103% (inactive). In the case of `NNC(=O)CNc1ccc2ccccc2c1`, the growth is reported as 84.8% (inactive). In the case of `CSc1ncc2ncn(C3OC(CO)C(O)C3O)c2n1` (stereo not given), the growth is reported as 114% (inactive). In the case of `CC1=C[S+](c2ccccc2)c2cccc3cc4ccccc4c1c23` (stereo not given), the growth is reported as -50.3% (active). `NCCCNc1nc2ccccc2c2c(=O)c3cccc(Cl)c3sc12` was tested, and the growth was -45% (active). In the case of `CNC(=O)c1cc(Oc2ccc3nc(NC(=O)Nc4ccc(Cl)c(Cl)c4)sc3c2)ccn1`, the growth is reported as 78.8% (inactive). `CC(C)(Sc1cc(C(C)(C)C)c(O)c(C(C)(C)C)c1)Sc1cc(C(C)(C)C)c(OC(=O)CCC(=O)O)c(C(C)(C)C)c1` was tested, and the growth was 56.1% (inactive). With `Oc1c(Cl)cc(Cl)cc1C(c1cc(Cl)cc(Cl)c1O)C(Cl)(Cl)Cl` the growth was 1.53% (active). `Cc1ccc(-c2ccc(Nc3ccccc3)nn2)cc1S(N)(=O)=O` was tested, and the growth was 86.7% (inactive). In the case of `COC(=O)CCCCCN=Cc1c(O)c(O)c(C(C)C)c2cc(C)c(-c3c(C)cc4c(C(C)C)c(O)c(O)c(C=NCCCCCC(=O)OC)c4c3O)c(O)c12`, the growth is reported as 15.4% (inactive). In the case of `Nc1nc(NC2CC2)cc(-c2cccc(Cl)c2Cl)n1`, the growth is reported as 32.6% (inactive). With `COC(=O)c1nc(-c2ccccc2)oc1S(=O)(=O)N1CCCC(C)C1` (stereo not given) the growth was 15% (inactive). In the case of `CCN1CCC(CCOC)(CN2c3ccccc3Sc3ccc(Cl)cc32)C1` (stereo not given), the growth is reported as 58.5% (inactive). With `O=C1NC(=O)/C(=C/c2ccc3nccc(-c4ccncc4)c3c2)S1` the growth was -32.1% (active). With `CCN(CC)Cc1cc(Nc2ccnc3cc(Cl)ccc23)ccc1OC` the growth was 86% (inactive). For `CC1=CC(=NN=c2cc(C)n([O-])c(C)c2)C=C(C)[N+]1=O`, the growth was 37.6% (inactive). With `Clc1ccc2c(c1)-n1cccc1C(c1ccc3ccccc3c1)=NC2` the growth was 76.9% (inactive). `CCN(Cc1ccccc1)c1ccc(C=O)cc1` was tested, and the growth was 85.2% (inactive). With `CCN(CC)CCNc1ccc([N+](=O)[O-])c2sc3ccccc3c(=O)c12` the growth was 17% (inactive).
